Data taken from PubChem BioAssay (NCATS).
Records with an inconclusive call do not appear. Entries that show only a call come without a potency. A number with no mark means an inactive call. Activity calls are given as the source filed them. The call rests on the fitted dose curve; in most records, active means well fitted curve in the direction sought with a large enough effect; inconclusive means small, poorly fitted or top-dose-only effect, or another doubt; inactive means no such curve, though single readings can be large; an effect the other way counts as inactive or inconclusive.

Assays:
[1] = target: Rap guanine nucleotide exchange factor 3 (Homo sapiens) (UniProt O95398); assay: Confirmatory qHTS for antagonist of cAMP-regulated guanine nucleotide exchange factor 3 (EPAC1) (AID 1645880); settings: EPAC1 Rap1B-BODIPY-GDP exchange, fluorescence; activity, negative = inhibition: at 115 µM (top of the series); further: nearly all actives have a fitted effect of over 55% in size; further: potency means the concentration at half of the fitted maximal effect
Outline: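 Released BODIPY-GDP fluoresces less than Rap1-bound BODIPY-GDP; the signal is followed at 480/540 nm at 5-min intervals over 30 min, after 5 min at room temperature. Reactions contain 100 nM EPAC1, 250 nM RAP1B-BODIPY-GDP and 50 uM GDP; results are normalized to ATA and DMSO.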

[2] = target: Rap guanine nucleotide exchange factor 3 (Homo sapiens) (UniProt O95398); assay: Confirmatory qHTS for agonist of cAMP-regulated guanine nucleotide exchange factor 3 (EPAC1) (AID 1645881);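 further: EPAC1 catalysed release of BODIPY-GDP from Rap1B seen as fluorescence loss; nearly all actives have a fitted effect of over 75% in size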
[3] = target: Rap guanine nucleotide exchange factor 4 (Homo sapiens) (UniProt Q8WZA2); assay: Confirmatory qHTS for agonist of cAMP-regulated guanine nucleotide exchange factor 4 (EPAC2) (AID 1645884);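 further: nucleotide exchange releases bodipy-GDP from Rap1 and this lowers its fluorescence; nearly all actives have a fitted effect of over 65% in size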; further: potency means the concentration at half of the fitted maximal effect
[4] = target: Rap guanine nucleotide exchange factor 3 (Homo sapiens) (UniProt O95398); assay: Counterscreen qHTS for antagonist of cAMP-regulated guanine nucleotide exchange factor 3 (EPAC1) (AID 1645888)
Outline: (§1)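 Measured: fluorescence of BODIPY-GDP bound to Rap1B, which falls as exchange proceeds. Conditions include 50 uM competing GDP, 5 and 30 min reads, and a later cAMP challenge for antagonist detection.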

[5] = target: Rap guanine nucleotide exchange factor 3 (Homo sapiens) (UniProt O95398); assay: Counterscreen qHTS for agonist of cAMP-regulated guanine nucleotide exchange factor 3 (EPAC1) (AID 1645889); further: nearly all actives have a fitted effect of over 40% in size
Outline: as §1

Sequence of Rap guanine nucleotide exchange factor 3 (Homo sapiens) (O95398 whole entry, looked up): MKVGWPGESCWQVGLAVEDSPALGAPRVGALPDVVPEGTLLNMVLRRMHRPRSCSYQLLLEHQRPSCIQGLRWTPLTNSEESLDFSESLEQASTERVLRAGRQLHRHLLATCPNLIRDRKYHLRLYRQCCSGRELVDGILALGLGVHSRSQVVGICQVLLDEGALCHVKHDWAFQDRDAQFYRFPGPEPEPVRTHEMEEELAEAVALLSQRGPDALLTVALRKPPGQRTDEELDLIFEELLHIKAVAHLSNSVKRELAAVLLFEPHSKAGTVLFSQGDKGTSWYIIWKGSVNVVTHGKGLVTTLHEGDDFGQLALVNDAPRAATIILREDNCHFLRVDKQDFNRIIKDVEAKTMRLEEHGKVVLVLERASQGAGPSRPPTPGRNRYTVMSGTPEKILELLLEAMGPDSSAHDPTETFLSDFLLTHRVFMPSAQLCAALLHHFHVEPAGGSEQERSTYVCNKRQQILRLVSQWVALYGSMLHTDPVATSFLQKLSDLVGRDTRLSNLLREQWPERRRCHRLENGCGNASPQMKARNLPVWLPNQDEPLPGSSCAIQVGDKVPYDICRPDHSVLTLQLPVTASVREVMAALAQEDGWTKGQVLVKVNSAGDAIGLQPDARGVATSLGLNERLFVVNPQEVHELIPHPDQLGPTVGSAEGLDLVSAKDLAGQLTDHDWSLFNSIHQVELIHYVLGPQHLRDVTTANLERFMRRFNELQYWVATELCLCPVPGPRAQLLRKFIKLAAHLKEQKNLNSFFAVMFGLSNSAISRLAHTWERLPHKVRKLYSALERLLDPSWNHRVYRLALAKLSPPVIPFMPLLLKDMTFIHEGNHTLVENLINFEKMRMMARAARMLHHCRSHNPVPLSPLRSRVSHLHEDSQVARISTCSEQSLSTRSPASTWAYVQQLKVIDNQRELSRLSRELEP
Sequence of Rap guanine nucleotide exchange factor 4 (Homo sapiens) (Q8WZA2 whole entry, looked up): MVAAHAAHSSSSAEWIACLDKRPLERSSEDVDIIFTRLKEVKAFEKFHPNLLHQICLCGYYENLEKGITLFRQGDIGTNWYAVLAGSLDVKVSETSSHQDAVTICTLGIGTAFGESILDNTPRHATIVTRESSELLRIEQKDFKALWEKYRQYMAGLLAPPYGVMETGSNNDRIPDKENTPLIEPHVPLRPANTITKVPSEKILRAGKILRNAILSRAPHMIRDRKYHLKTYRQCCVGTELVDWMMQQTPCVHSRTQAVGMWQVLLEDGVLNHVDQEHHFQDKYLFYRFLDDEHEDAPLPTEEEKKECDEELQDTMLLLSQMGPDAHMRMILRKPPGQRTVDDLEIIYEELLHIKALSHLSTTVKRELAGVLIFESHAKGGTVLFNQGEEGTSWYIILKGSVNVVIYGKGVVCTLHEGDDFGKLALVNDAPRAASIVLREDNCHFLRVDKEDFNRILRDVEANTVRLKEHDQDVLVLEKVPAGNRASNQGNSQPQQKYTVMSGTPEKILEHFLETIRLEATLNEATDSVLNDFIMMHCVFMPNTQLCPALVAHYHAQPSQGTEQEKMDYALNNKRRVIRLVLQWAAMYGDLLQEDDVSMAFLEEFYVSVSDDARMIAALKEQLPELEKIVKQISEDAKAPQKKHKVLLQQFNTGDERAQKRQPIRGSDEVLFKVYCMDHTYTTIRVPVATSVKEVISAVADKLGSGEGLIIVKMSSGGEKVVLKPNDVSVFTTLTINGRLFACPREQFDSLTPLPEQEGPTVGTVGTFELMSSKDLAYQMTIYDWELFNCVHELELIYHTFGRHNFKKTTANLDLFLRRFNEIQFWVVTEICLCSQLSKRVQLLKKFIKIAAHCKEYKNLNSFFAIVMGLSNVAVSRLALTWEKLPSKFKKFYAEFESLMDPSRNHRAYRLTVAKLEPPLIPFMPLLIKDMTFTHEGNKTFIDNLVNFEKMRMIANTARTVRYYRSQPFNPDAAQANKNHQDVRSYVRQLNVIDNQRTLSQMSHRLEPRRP

| Structure (SMILES) | Potency [1] | Potency [2] | activation [3] | activity change, negative = inhibition [4] | activation [5] | Potency [3] | Potency [4] | Potency [5] |
| --- | --- | --- | --- | --- | --- | --- | --- | --- |
| CC1(C(=O)NS(=O)(=O)c2cccc(Cl)c2)CCN1C(=O)C1(c2ccc(Cl)cc2)CCC1 (stereo not given) | 11.2 µM (active) | inactive | 6.65% [at 17.1 µM, percent relative to cAMP agonist control] | -18.6% [at 30.8 µM] | 5.49% [at 30.8 µM] |  |  |  |
| O=C(c1ccccc1)c1cccc2ccccc12 | inactive | inactive | 6.02% [at 17.1 µM, percent relative to cAMP agonist control] | -2.88% [at 30.8 µM] | 19% [at 30.8 µM] |  |  |  |
| C=CCn1c(Cc2ccccc2)nc2c(cnn2-c2ccccc2)c1=O | inactive | inactive |  |  |  | inactive | inactive | inactive |
| CCOc1ccc(C(=O)NCC(=O)Nc2ncccc2C)cc1OCC | inactive | inactive |  |  |  | inactive | inactive | inactive |
| CC(C)CSC1=NSC2=NC(=O)/C(=C\c3coc4ccccc4c3=O)C(=N)N12 | inactive | inactive |  |  |  | 112 µM (active) | inactive | inactive |
| Cc1ccc2oc(C(=O)N3CCCCCC3)c(C)c2c1 | inactive | inactive |  |  |  | inactive | inactive | inactive |
| O=C(O)Cc1ccc(N=Nc2c(O)c(C(=O)O)cc3ccccc23)cc1 | 33.8 µM (active) | inactive |  |  |  | inactive | inactive | inactive |
| CCOC(=O)C1CCCCN1Cc1cccc(Oc2ccccc2)c1 (stereo not given) | inactive | inactive | 6.17% [at 17.1 µM, percent relative to cAMP agonist control] | -24.9% [at 30.8 µM] | 29% [at 30.8 µM] |  |  |  |
| COC(=O)C1=C(C)N(CCCC(=O)O)C(=O)NC1c1ccc(-c2ccccc2)cc1 (stereo not given) | inactive | inactive |  |  |  | inactive | inactive | inactive |
| CCN(CC(=O)Nc1ccc(NC(C)=O)cc1)C(=O)C1(c2ccc(Cl)cc2)CCC1 | inactive | inactive |  |  |  | inactive | inactive | inactive |
| C=CCn1c(SC(F)F)nc2scc(-c3ccco3)c2c1=O | inactive | inactive |  |  |  | inactive | inactive | inactive |
| Cc1cc(C)c2sc(N(CCCN(C)C)C(=O)c3ccc(S(=O)(=O)N(C)C4CCCCC4)cc3)nc2c1 | inactive | inactive |  |  |  | inactive | inactive | inactive |
| COc1ccccc1C(=O)C1CCCN(C(=O)c2ccc3c(c2)OCCO3)C1 (stereo not given) | inactive | inactive |  |  |  | inactive | inactive | inactive |
| O=C(NN1C(=O)/C(=C/c2ccc(O)c([N+](=O)[O-])c2)SC1=S)c1ccccc1Cl | 84.9 µM (active) | inactive |  |  |  | inactive | inactive | inactive |
| CNc1nc(C)cc(C)c1S(=O)(=O)c1ccc(C)cc1 | inactive | inactive | 6.77% [at 17.1 µM, percent relative to cAMP agonist control] | -11.2% [at 30.8 µM] | 14.5% [at 30.8 µM] |  |  |  |
| Cc1ccc(Cl)cc1N1CCN(C(=O)c2cccc3c(=O)c(C)c(-c4ccccc4)oc23)CC1 | inactive | inactive | 13% [at 17.1 µM, percent relative to cAMP agonist control] | -10.3% [at 30.8 µM] | 25.9% [at 30.8 µM] |  |  |  |
| Cc1ccc(Cc2c(-c3cccc(Cl)c3)nc3ccc(Br)cn23)cc1 | 75.7 µM (active) | inactive |  |  |  | inactive | inactive | inactive |
| Cc1ccccc1-c1cc2nc(NCCN3CCNC3=O)n(C)c(=O)c2s1 | inactive | inactive |  |  |  | inactive | inactive | inactive |
| CCOc1ccc(C(=O)Nc2c(C(=O)Nc3ccccc3F)oc3ccccc23)cc1OCC | inactive | inactive |  |  |  | inactive | inactive | inactive |
| COc1cc(SC)ccc1C(=O)Nc1c(C)cccc1C | inactive | inactive | -7.76% [at 17.1 µM, percent relative to cAMP agonist control] | -15.6% [at 30.8 µM] | 6.15% [at 30.8 µM] |  |  |  |
| CCC(=O)N1N=C(c2ccc(Cl)cc2)CC1c1ccco1 (stereo not given) | inactive | inactive |  |  |  | inactive | inactive | inactive |
| CSCCC(NS(=O)(=O)c1ccc2c(c1)oc(=O)n2C)C(=O)NC1CCCCC1 (stereo not given) | inactive | inactive |  |  |  | inactive | inactive | inactive |
| Cc1cc(C)c(S(=O)(=O)N2CCCC2)c(C)c1 | inactive | inactive |  |  |  | inactive | inactive | inactive |
| Cc1c(Cl)cccc1NC(=O)Nc1cccnc1 | inactive | inactive |  |  |  | inactive | inactive | inactive |
| O=C(Nc1ccccc1Cc1ccccc1)c1ccccc1NS(=O)(=O)c1ccc(Cl)s1 | 22.4 µM (active) | inactive | 8.53% [at 17.1 µM, percent relative to cAMP agonist control] | -15.4% [at 30.8 µM] | 8.31% [at 30.8 µM] |  |  |  |
